# Where “and” joins values, the source holds several entries; their conditions need not be identical. Equal values may be shown once. The source holds several records for some structures; these can differ, active in one and inactive in another. Calls of active or inactive are those of the source. Entries that show only a call come without a potency. Unless noted, calls come from the whole dose curve; as a rule, active = well fitted curve in the direction sought with a large enough effect in the repeat runs; inconclusive = weak or mixed curves; inactive = no such curve, though single readings can be large; an effect the other way counts as inactive or inconclusive.
# Legend:
# [1] = qHTS assay to identify small molecule antagonists of the glucocorticoid receptor (GR) signaling pathway - cell viability counter screen (AID 720693); note: nearly all actives have a fitted effect of over 55% in size; note: potency is the fitted concentration of half-maximal effect
# [2] = qHTS assay for identifying genotoxic compounds that show differential cytotoxicity against isogenic chicken DT40 cell lines with known DNA damage response pathways - wild type cell line (AID 743012); note: nearly all actives have a fitted effect of over 60% in size; note: potency is the fitted concentration of half-maximal effect
# Outline: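 Cytotoxicity in repair-proficient parental chicken DT40 cells serves as the comparator for Rad54/Ku70- and Rev3-deficient lines. Cells were exposed to compounds for 40 h at 37 C/5% CO2, and ATP-based luminescence (CellTiter-Glo) measured viability.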
# [3] = qHTS assay for identifying genotoxic compounds that show differential cytotoxicity against isogenic chicken DT40 cell lines with known DNA damage response pathways - Rev3 mutant cell line (AID 743014); note: nearly all actives have a fitted effect of over 55% in size; note: potency is the fitted concentration of half-maximal effect
# [4] = qHTS assay for identifying genotoxic compounds that show differential cytotoxicity against isogenic chicken DT40 cell lines with known DNA damage response pathways - Rad54/Ku70 mutant cell line (AID 743015); note: nearly all actives have a fitted effect of over 60% in size; note: potency is the fitted concentration of half-maximal effect
# [5] = qHTS assay to identify small molecule antagonists of the androgen receptor (AR) signaling pathway - cell viability counter screen (AID 743033; note: nearly all actives have a fitted effect of over 45% in size; note: potency is the fitted concentration of half-maximal effect)
# [6] = qHTS assay to identify small molecule antagonists of the androgen receptor (AR) signaling pathway using the MDA cell line - cell viability counter screen (AID 743041; note: nearly all actives have a fitted effect of over 45% in size; note: potency is the fitted concentration of half-maximal effect)
# Outline: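 In this qHTS counter assay, fluorescence intensity after CellTiter-Fluor addition indicated viability of MDA-kb2 AR-luc cells given compounds and R1881 for 16 h at 37C.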
# [7] = qHTS assay to identify small molecule antagonists of the thyroid receptor (TR) signaling pathway - cell viability counter screen (AID 743064); note: nearly all actives have a fitted effect of over 50% in size; note: potency is the fitted concentration of half-maximal effect
# Outline: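 In rat pituitary GH3.TRE-Luc reporter cells co-exposed to compound and 1 nM T3 for 23.5 h, cytotoxicity was assessed with CellTiter-Fluor in the same wells, read by fluorescence.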
# [8] = system: thyroid hormone receptor (rat, GH3 cells); test: qHTS assay to identify small molecule agonists of the thyroid receptor (TR) signaling pathway (AID 743066; calls by dose curve)
# [9] = qHTS assay to identify small molecule antagonists of the estrogen receptor alpha (ER-alpha) signaling pathway - cell viability counter screen (AID 743074; calls by dose curve;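 note: HEK293 cells carrying ER-alpha-UAS-bla reporter stimulated with 17beta-estradiol; nearly all actives have a fitted effect of over 45% in size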; note: potency is the fitted concentration of half-maximal effect)
# [10] = qHTS assay to identify small molecule antagonists of the estrogen receptor alpha (ER-alpha) signaling pathway using the BG1 cell line - cell viability counter screen (AID 743081);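 note: compound given together with 17beta-estradiol as the ER stimulus; nearly all actives have a fitted effect of over 45% in size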; note: potency is the fitted concentration of half-maximal effect
# Aromatase (Homo sapiens) = Aromatase (Homo sapiens) (UniProt P11511); test: qHTS assay to identify aromatase inhibitors (AID 743083); note: nearly all actives have a fitted effect of over 55% in size; note: potency is the fitted concentration of half-maximal effect
# [11] = qHTS assay to identify aromatase inhibitors - cell viability counter screen (AID 743084);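 note: cells stimulated with testosterone during compound exposure; nearly all actives have a fitted effect of over 55% in size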; note: potency is the fitted concentration of half-maximal effect
# [12] = qHTS assay to identify small molecule antagonists of the thyroid receptor (TR) signaling pathway (AID 743065); note: nearly all actives have a fitted effect of over 55% in size; note: potency is the fitted concentration of half-maximal effect
# Outline: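 GH3.TRE-Luc rat pituitary cells carrying two TR response elements driving luciferase were plated for 4 h, given compound plus 1 nM T3 (final), and incubated 23.5 h at 37 C. ONE-Glo luminescence measured reporter inhibition; CellTiter-Fluor fluorescence tracked cytotoxicity.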
# [13] = biological target: Estrogen receptor (Homo sapiens) (UniProt P03372); test: qHTS assay to identify small molecule antagonists of the estrogen receptor alpha (ER-alpha) signaling pathway (AID 743069; active = well fitted curve in the direction sought with a large enough effect in the signal ratio in the repeat runs, not every such curve was filed as active; inconclusive = weak or mixed curves, or effect the other way; inactive = no such curve, though single readings can be large or run the other way; the % refers to the signal ratio; note: potency is the fitted concentration of half-maximal effect)
# Outline: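 A 17beta-estradiol challenge was applied right after compound transfer to ER-alpha-UAS-bla HEK293 cells previously kept in charcoal-stripped serum. Plates stood 18 hr at 37C and 5% CO2; fluorescence was read following 2 hr FRET substrate loading at room temperature.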
# [14] = biological target: Estrogen receptor (Homo sapiens) (UniProt P03372); test: qHTS assay to identify small molecule agonists of the estrogen receptor alpha (ER-alpha) signaling pathway (AID 743075; calls by dose curve;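 note: HEK293 GripTite cells with ER-alpha and UAS-driven beta-lactamase reporter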); conditions: HEK293 ER-alpha-UAS-bla, beta-lactamase FRET ratio, 18 h; activation: at 70.1 µM (top of the series)
# [15] = biological target: Estrogen receptor (Homo sapiens) (UniProt P03372); test: qHTS assay to identify small molecule agonists of the estrogen receptor alpha (ER-alpha) signaling pathway using the BG1 cell line (AID 743079); conditions: BG1Luc4E2 cells, ERE-luciferase agonist, 22 h; for activation: at 70.3 µM (top of the series); note: potency is the fitted concentration of half-maximal effect; for all read-outs here: nearly all actives have a fitted effect of over 20% in size
# [16] = qHTS assay to identify small molecule antagonists of the estrogen receptor alpha (ER-alpha) signaling pathway using the BG1 cell line (AID 743080; calls by dose curve;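 note: BG1 cells stimulated with 17beta-estradiol alongside compound; nearly all actives have a fitted effect of over 25% in size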; note: potency is the fitted concentration of half-maximal effect)
# Outline: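 BG1Luc4E2, endogenous ER-alpha, 4xERE-luc; 5 d charcoal-stripped FBS, phenol red free; 24 h plating; cpd + 17beta-estradiol 21.5 h, 37 C/5% CO2; CellTiter-Fluor viability 30 min, then ONE-Glo luciferase 30 min RT.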
# [17] = biological target: Androgen receptor (Homo sapiens) (UniProt P10275); test: qHTS assay to identify small molecule antagonists of the androgen receptor (AR) signaling pathway (AID 743035; active = well fitted inhibition curve with a large enough effect in the signal ratio in the repeat runs, not every such curve was filed as active; inconclusive = weak or mixed curves, or effect the other way; inactive = no such curve, though single readings can be large or run the other way; the % refers to the signal ratio; note: potency is the fitted concentration of half-maximal effect)
# Outline: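 Steps: seed AR-UAS-bla GripTite HEK293 cells, incubate 4 h at 37C; pin in test compound, then add agonist R1881; incubate 16 h at 37C; add LiveBLAzer B/G FRET substrate, 2 h at room temperature; read fluorescence.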
# [18] = biological target: Androgen receptor (Homo sapiens) (UniProt P10275); test: qHTS assay to identify small molecule agonists of the androgen receptor (AR) signaling pathway using the MDA cell line (AID 743040; note: nearly all actives have a fitted effect of over 20% in size)
# Outline: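 Cell-based luciferase reporter: MDA-kb2, MMTV promoter (AR + GR response elements). 16 h compound exposure at 37C; ONE-Glo, 30 min RT, luminescence.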
# [19] = biological target: Androgen receptor (Homo sapiens) (UniProt P10275); test: qHTS assay to identify small molecule antagonists of the androgen receptor (AR) signaling pathway using the MDA cell line (AID 743042)
# Outline: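 MDA-kb2 cells (human breast carcinoma, stably carrying an MMTV-luciferase reporter responsive to AR and GR) were plated at 3,000 cells/well and preincubated 5 hr at 37C, then given compound plus R1881 agonist for 16 h. ONE-Glo luminescence was read.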
# Androgen receptor (Homo sapiens), sequence (P10275 whole entry, looked up): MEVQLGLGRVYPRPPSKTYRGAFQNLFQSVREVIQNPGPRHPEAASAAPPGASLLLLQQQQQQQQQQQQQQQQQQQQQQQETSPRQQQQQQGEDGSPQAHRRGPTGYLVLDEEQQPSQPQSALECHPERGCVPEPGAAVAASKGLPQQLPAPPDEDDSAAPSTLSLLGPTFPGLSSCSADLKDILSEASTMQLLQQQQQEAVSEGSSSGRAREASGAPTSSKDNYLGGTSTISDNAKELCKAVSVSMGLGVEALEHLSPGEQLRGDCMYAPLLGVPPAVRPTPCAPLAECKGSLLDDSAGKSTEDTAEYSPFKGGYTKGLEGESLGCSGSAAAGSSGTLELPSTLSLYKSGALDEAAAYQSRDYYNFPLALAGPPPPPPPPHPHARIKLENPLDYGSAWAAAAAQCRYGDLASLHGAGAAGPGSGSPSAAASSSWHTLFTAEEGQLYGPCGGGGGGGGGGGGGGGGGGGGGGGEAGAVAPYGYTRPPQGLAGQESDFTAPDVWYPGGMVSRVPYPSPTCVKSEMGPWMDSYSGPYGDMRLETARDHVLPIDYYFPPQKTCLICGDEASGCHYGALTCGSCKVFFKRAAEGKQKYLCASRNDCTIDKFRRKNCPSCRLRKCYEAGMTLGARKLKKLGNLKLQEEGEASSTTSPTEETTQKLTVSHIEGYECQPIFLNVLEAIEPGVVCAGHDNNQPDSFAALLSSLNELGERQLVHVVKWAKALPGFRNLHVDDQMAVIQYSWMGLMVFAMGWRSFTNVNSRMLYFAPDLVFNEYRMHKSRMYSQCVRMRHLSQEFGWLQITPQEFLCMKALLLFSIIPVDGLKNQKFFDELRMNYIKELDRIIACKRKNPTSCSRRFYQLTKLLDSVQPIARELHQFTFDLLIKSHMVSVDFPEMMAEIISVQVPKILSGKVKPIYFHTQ
# Estrogen receptor (Homo sapiens), sequence (P03372 whole entry, looked up): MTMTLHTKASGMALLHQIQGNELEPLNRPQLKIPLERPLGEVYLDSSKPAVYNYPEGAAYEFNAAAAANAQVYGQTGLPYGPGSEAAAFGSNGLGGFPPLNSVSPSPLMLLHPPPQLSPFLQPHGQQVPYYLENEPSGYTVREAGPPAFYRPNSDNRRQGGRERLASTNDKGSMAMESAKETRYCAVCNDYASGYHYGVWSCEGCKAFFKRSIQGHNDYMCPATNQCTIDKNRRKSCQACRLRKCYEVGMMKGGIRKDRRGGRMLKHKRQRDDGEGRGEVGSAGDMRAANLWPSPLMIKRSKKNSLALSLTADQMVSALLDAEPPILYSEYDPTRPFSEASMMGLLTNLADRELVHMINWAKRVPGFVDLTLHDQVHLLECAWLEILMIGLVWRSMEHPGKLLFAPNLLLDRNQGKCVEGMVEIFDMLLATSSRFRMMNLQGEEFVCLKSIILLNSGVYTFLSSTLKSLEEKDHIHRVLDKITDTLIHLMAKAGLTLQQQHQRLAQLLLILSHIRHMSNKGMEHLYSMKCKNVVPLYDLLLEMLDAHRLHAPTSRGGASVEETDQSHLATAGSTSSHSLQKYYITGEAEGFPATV
# Aromatase (Homo sapiens), sequence (P11511 whole entry, looked up): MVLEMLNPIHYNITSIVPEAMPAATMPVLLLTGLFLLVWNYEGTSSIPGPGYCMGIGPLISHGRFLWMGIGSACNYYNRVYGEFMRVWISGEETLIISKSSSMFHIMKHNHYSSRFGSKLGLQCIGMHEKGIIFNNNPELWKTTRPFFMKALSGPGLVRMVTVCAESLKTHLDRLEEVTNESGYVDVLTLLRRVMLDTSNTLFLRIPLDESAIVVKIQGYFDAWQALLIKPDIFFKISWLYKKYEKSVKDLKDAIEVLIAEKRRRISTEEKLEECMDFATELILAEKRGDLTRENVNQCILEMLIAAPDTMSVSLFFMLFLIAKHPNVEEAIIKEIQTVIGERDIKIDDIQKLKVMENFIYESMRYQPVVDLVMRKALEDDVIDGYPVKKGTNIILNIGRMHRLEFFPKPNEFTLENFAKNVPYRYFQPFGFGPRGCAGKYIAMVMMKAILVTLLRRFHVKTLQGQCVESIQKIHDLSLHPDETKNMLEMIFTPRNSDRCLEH
structure (smiles),measurement,setting,value
CCCC1O[C@@H]2C[C@H]3[C@@H]4CCC5=CC(=O)C=C[C@]5(C)[C@H]4[C@@H](O)C[C@]3(C)[C@]2(C(=O)CO)O1 (some centres undefined),Potency,[1],inactive
same,Potency,[2],inactive
same,Potency,[3],inactive and 48.6 µM (active)
same,Potency,[4],inactive and 68.7 µM (active) and 54.5 µM (active)
same,Potency,[5],inactive
same,Potency,[6],inactive
same,Potency,[7],inactive
same,Potency,[8],inactive
same,Potency,[9],inactive
same,Potency,[10],inactive
same,Potency,Aromatase (Homo sapiens),inactive
same,Potency,[11],inactive and 61.2 µM (active)
COc1c(C)c2c(c(O)c1C/C=C(\C)CCC(=O)O)C(=O)OC2,Potency,[1],inactive
same,Potency,[2],0.16 µM (active)
same,Potency,[3],0.16 µM (active)
same,Potency,[4],0.202 µM (active)
same,Potency,[6],inactive
same,Potency,[7],0.717 µM (active)
same,Potency,[12],507 nM (active)
same,Potency,[8],inactive
same,Potency,[13],0.512 µM [inconclusive] (active)
same,Potency,[9],inactive
same,Potency,[10],inactive
same,Potency,Aromatase (Homo sapiens),inactive
N/C(=N\N=C\c1ccc(Cl)cc1)N/N=C/c1ccc(Cl)cc1,Potency,[1],inactive
same,Potency,[2],inactive
same,Potency,[3],inactive
same,Potency,[4],inactive
same,Potency,[5],inactive
same,Potency,[6],inactive
same,Potency,[12],29800 nM (active)
same,Potency,[8],inactive
same,Potency,[13],inactive
same,Potency,[9],inactive
same,Potency,[14],inactive
same,activation,[15],-3.33% (inactive)
same,Potency,[16],inactive
same,Potency,[10],inactive
same,Potency,Aromatase (Homo sapiens),inactive
same,Potency,[11],inactive
O=C(NO)C1(NS(=O)(=O)c2ccc(Oc3ccc(F)cc3)cc2)CCOCC1,Potency,[1],inactive
same,Potency,[2],54.5 µM (active)
same,Potency,[3],30.6 µM (active)
same,Potency,[4],30.6 µM (active)
same,Potency,[5],inactive
same,Potency,[7],inactive
same,Potency,[12],inactive
same,Potency,[8],inactive
same,Potency,[13],inactive
same,Potency,[9],inactive
same,Potency,[14],inactive
same,Potency,[10],inactive
same,Potency,Aromatase (Homo sapiens),inactive
same,Potency,[11],inactive
Cc1c(C)c2c(c(C)c1OC(=O)CCC(=O)O)CC[C@@](C)(CCC[C@H](C)CCC[C@H](C)CCCC(C)C)O2,Potency,[1],26.8 µM (active)
same,Potency,[2],inactive
same,Potency,[3],inactive
same,Potency,[4],inactive
same,Potency,[5],inactive
same,Potency,[7],23.7 µM (active)
same,Potency,[12],inactive
same,Potency,[8],inactive
same,Potency,[9],inactive
same,Potency,[10],inactive
same,Potency,Aromatase (Homo sapiens),inactive
same,Potency,[11],inactive
CN(C)c1ccc(SC#N)cc1,Potency,[1],inactive
same,Potency,[2],27.3 µM (active)
same,Potency,[3],30.6 µM (active)
same,Potency,[4],38.6 µM (active)
same,Potency,[5],inactive
same,Potency,[6],inactive
same,Potency,[8],inactive
same,Potency,[9],inactive
same,Potency,[14],inactive
same,Potency,[15],61.1 µM (active)
same,Potency,[16],inactive
same,Potency,[10],inactive
same,Potency,Aromatase (Homo sapiens),inactive
same,Potency,[11],inactive
CCCCCCCC[N+](CCCCCCCC)(CCCCCCCC)CCCCCCCC,Potency,[1],7.75 µM (active)
same,Potency,[2],2.43 µM (active)
same,Potency,[3],1.37 µM (active)
same,Potency,[4],1.37 µM (active)
same,Potency,[5],0.308 µM (active)
same,Potency,[6],4.32 µM (active)
same,Potency,[7],3.43 µM (active)
same,Potency,[13],38.8 µM [cytotoxic] (active)
same,Potency,[9],15.5 µM (active)
same,Potency,[16],1.72 µM (active)
same,Potency,[10],24.3 µM (active)
same,Potency,Aromatase (Homo sapiens),2.16 µM (active)
same,Potency,[11],21.6 µM (active)
O=C(OCC(COC(=O)c1ccccc1)(COC(=O)c1ccccc1)COC(=O)c1ccccc1)c1ccccc1,Potency,[1],inactive
same,Potency,[2],inactive
same,Potency,[3],inactive
same,Potency,[4],inactive
same,Potency,[5],inactive
same,Potency,[6],inactive
same,Potency,[12],inactive
same,Potency,[8],inactive
same,Potency,[9],inactive
same,Potency,[10],inactive
same,Potency,Aromatase (Homo sapiens),inactive
same,Potency,[11],inactive
COc1cccc(N)c1,Potency,[1],inactive
same,Potency,[2],inactive
same,Potency,[3],inactive
same,Potency,[4],inactive
same,Potency,[5],inactive
same,Potency,[6],inactive
same,Potency,[7],inactive
same,Potency,[8],inactive
same,Potency,[9],inactive
same,Potency,[10],inactive
O=C(Oc1ccccc1)c1ccccc1C(=O)Oc1ccccc1,Potency,[1],inactive
same,Potency,[2],19.3 µM (active)
same,Potency,[3],34.4 µM (active)
same,Potency,[4],17.2 µM (active)
same,Potency,[17],49 µM (active)
same,Potency,[18],inactive
same,Potency,[19],54.5 µM (active)
same,Potency,[8],inactive
same,Potency,[9],inactive
same,Potency,[14],inactive
same,activation,[15],-7.29% (inactive)
same,Potency,[10],inactive
CCOc1nc2cccc(C(=O)OC(C)OC(=O)OC3CCCCC3)c2n1Cc1ccc(-c2ccccc2-c2nn[nH]n2)cc1 (centres undefined),Potency,[1],38.9 µM (active)
same,Potency,[2],34.3 µM (active)
same,Potency,[3],19.3 µM (active)
same,Potency,[4],17.2 µM (active)
same,Potency,[5],30.9 µM (active)
same,Potency,[16],inactive
same,Potency,[10],inactive
same,Potency,Aromatase (Homo sapiens),48.5 µM (active)
CCN(CC)CCCC(C)Nc1c2ccc(Cl)cc2nc2ccc(OC)cc12 (centres undefined),Potency,[1],inactive
same,Potency,[2],5.31 µM (active)
same,Potency,[3],5.96 µM (active)
same,Potency,[4],6.68 µM (active)
same,Potency,[5],inactive
same,Potency,[9],inactive
same,Potency,Aromatase (Homo sapiens),inactive
same,Potency,[11],inactive
CC(=O)N1CCN(c2ccc(OC[C@H]3CO[C@](Cn4ccnc4)(c4ccc(Cl)cc4Cl)O3)cc2)CC1,Potency,[1],inactive
same,Potency,[2],10.6 µM (active) and 3.86 µM (active)
same,Potency,[3],23.7 µM (active) and 4.33 µM (active)
same,Potency,[4],21.1 µM (active) and 6.11 µM (active)
same,Potency,[5],inactive and 19.5 µM (active)
same,Potency,[7],inactive and 21.7 µM (active)
same,Potency,[12],26.6 µM (active) and 15.4 µM (active)
same,Potency,[8],inactive
same,Potency,[13],inactive
same,Potency,[9],inactive and 43.6 µM (active)
same,Potency,[14],inactive
same,Potency,[16],13.3 µM (active)
same,Potency,[10],inactive
same,Potency,Aromatase (Homo sapiens),inactive
same,Potency,[11],inactive and 61.1 µM (active)
S=c1[nH]c2ccccc2s1,Potency,[1],inactive
same,Potency,[2],29.8 µM (active) and 61.1 µM (active)
same,Potency,[3],29.8 µM (active) and 66.6 µM (active)
same,Potency,[4],29.8 µM (active) and 64 µM (active)
same,Potency,[5],inactive
same,Potency,[7],inactive
same,Potency,[12],inactive
same,Potency,[8],inactive
same,Potency,[9],inactive and 6.16 µM (active)
same,Potency,Aromatase (Homo sapiens),inactive
same,Potency,[11],inactive

# Reference: PubChem BioAssay (Tox21)
